Compound activity deposited in PubChem by The Scripps Research Institute Molecular Screening Center.
CHRM1 agonist: human M1 muscarinic receptor agonists, primary screen, Fluo-8 calcium fluorescence, CHO-K1 cells, HTS; Muscarinic acetylcholine receptor M1 (Homo sapiens), P11229; CHO-K1 hM1, agonist mode; 0% DMSO, 100% acetylcholine EC100; activation, % at 3 µM; actives 0.33% (n = 360,000); AID 588814, 2011;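 active = activation above the run's mean compound activation plus 3 SD, cut at about 16% in these data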;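 also: peak over basal fluorescence ratio within a 140 s kinetic read after compound addition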
Target sequence (P11229 whole entry, looked up): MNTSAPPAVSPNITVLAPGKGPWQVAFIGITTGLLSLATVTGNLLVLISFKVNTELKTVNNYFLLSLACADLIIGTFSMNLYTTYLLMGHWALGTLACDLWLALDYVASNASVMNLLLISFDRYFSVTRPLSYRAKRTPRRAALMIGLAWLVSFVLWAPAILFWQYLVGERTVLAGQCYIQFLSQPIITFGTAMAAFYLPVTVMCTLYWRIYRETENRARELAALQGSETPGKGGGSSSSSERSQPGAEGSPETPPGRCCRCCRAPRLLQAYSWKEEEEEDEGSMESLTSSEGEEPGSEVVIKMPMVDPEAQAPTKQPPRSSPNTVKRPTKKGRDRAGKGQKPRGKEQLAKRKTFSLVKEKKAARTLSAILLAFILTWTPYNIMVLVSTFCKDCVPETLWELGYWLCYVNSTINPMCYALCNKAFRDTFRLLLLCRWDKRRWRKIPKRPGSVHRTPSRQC
CHRM1 PAM: human M1 muscarinic receptor positive allosteric modulators, primary screen, CHO-K1 cells, Fluo-8 calcium fluorescence, 1536-well; CHO-K1 hM1, ACh EC20; 0% = ACh EC20, 100% = maximal ACh; actives 0.088% (n = 360,000); activation, % at 3 µM; AID 588819, 2011; Muscarinic acetylcholine receptor M1 (Homo sapiens), P11229; in the data active = activation above about 19%, passing the limit was not always enough
M1 ag parental: counter-screen for M1 agonists: effect in parental CHO-K1 cells; Fluo-8 calcium fluorescence; scaled to maximal ATP response, vehicle zero; activation, % at 3 µM; actives 0.48% (n = 360,000); in the data active = activation above about 15%;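 also: untransfected CHO-K1 host cells lacking M1 receptor as counterscreen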
CHO-K1 Ca antag: counter-screen for M1 antagonists: effect in parental CHO-K1 cells; ATP-induced calcium, Fluo-8 fluorescence; inhibition, % at 3 µM; actives 0.6% (n = 360,000);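 active = inhibition above a per-plate cutoff, the plate's mean sample inhibition plus 3 SD, cut at about 24% in these data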;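 also: 0% = DMSO plus EC80 ATP and 100% = DMSO alone without ATP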
M1 antag: human M1 muscarinic receptor antagonists, primary screen, CHO-K1 cells, Fluo-8 calcium fluorescence, 1536-well | inhibition, % at 3 µM | AID 588852, 2011 | actives 1.3% (n = 360,000) | CHO-K1 hM1, ACh EC80 antagonist;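 active = percent inhibition above its own plate's cutoff, namely the mean of that plate's compound wells plus 3 SD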;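 also: peak over basal fluorescence ratio during 140 s after agonist addition; 0% = ACh EC80 plus DMSO and 100% = DMSO alone without agonist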
CHO-K1 Ca PAM: nonselective calcium activators in parental CHO-K1 cells, primary screen, counter-screen for M1 PAM project, cell-based, Fluo-8 calcium fluorescence, full deck, 1536-well | actives 0.02% (n = 360,000) | activation, % at 3 µM | AID 602247, 2012 | ATP EC20; 0% at ATP EC20, 100% at ATP max;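 active = activation above the run cutoff, the mean activation of all test compounds plus 3 SD, cut at about 40% in these data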;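 also: peak over basal fluorescence ratio in a 140 s read after ATP addition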
* = called active by the depositor; x = not tested or not shown. This is a sample that favours compounds with a hit; in the whole collection about 2.4% have one here.

SMILES | CHRM1 agonist | CHRM1 PAM | M1 ag parental | CHO-K1 Ca antag | M1 antag | CHO-K1 Ca PAM
O=C(CN1CCOCC1)N1c2ccccc2Sc2ccc(Cl)cc21 | -8 | -17 | 2 | -12 | 20 | 24
Cc1nnc2ccc(-c3cccc(NS(=O)(=O)c4ccccc4Cl)c3)nn12 | -7 | -3 | 0 | -21 | 2 | 7
CC1CCCN(CCC(=O)Nc2ccc3c(c2)CCC3)C1 (configuration not stated) | -7 | -20 | 0 | -9 | 33* | 15
Cc1ccc(NC(=O)COC(=O)c2ccc(CN3CCCC3=O)cc2)c(Cl)c1 | -5 | 5 | 8 | -11 | -11 | 5
Cc1ccc(C(OCC(C)(C)C[N+](C)(C)C)c2ccccc2)cc1 (configuration not stated) | -13 | -34 | -1 | 19 | 99* | -15
COc1ccc(C)cc1NC(=O)CNC(=O)c1sc2ccccc2c1Cl | -2 | 5 | 1 | -5 | -13 | 7
COP(=O)(OC)C(Nc1ccc(C)cc1)c1ccc(Br)cc1 (configuration not stated) | -4 | 11 | 0 | -1 | -19 | -6
CCn1c(SCC(=O)N2CCC(C)CC2)nc2c1c(=O)n(C)c(=O)n2C | -6 | 28* | 1 | -2 | -31 | 11
NC(=O)c1ccc(N2CCN(S(=O)(=O)c3cccs3)CC2)c([N+](=O)[O-])c1 | 3 | -14 | 17* | 23 | 35* | -8
Cc1ccc(S(=O)(=O)N/N=C\c2cn(CC(N)=O)c3ccccc23)cc1 | -1 | 11 | 0 | -2 | -11 | -1
O=C(O)CCCC(=O)Nc1nc(-c2ccc(F)cc2)cs1 | -2 | 5 | 0 | -5 | -12 | 9
CCN(CC)C(=O)N1c2ccccc2Sc2ccccc21 | -8 | 2 | 0 | -14 | -7 | 3
CCC1(c2ccc(F)cc2)NC(=O)N(CC(=O)Nc2ccccc2C)C1=O (configuration not stated) | 12 | -3 | 16* | -12 | 11 | 26
Cc1cc(Nc2ccccc2F)n2nc(C)nc2n1 | 1 | 13 | 0 | -1 | -6 | -3
CN(CC(=O)Nc1ccccc1Br)C(=O)C1CCN(C(=O)c2ccc(Cl)cc2)CC1 | -4 | 7 | 2 | -5 | -12 | 22
NC(=O)c1nsc(C(=O)N(c2ccccc2)C(C(=O)NCc2ccc(F)cc2)c2ccc(O)cc2)c1N (configuration not stated) | -1 | -9 | 10 | 10 | 27* | -2
CC1(C)CC[C@]2(C(=O)O)CC[C@]3(CO)C(=CCC4[C@@]5(C)C[C@H](O)[C@H](O)[C@@](C)(C(=O)O)C5CC[C@]43C)[C@@H]2C1 (some centres not stated) | 8 | 27* | 0 | -16 | -8 | 1
CCOc1cccc(C(=O)NC(=S)Nc2ccc(N3CCN(CC)CC3)cc2)c1 | -16 | -35 | 2 | 0 | 81* | 23
O=C(NC1CC2CCCC(C1)N2Cc1ccccc1)C1CCCCC1 (configuration not stated) | -5 | -18 | 0 | -10 | 38* | 28
COc1cccc(CN(C)C(=O)c2cc(COc3c(F)cccc3F)on2)c1 | -4 | 12 | 1 | -5 | -16 | -4
COc1ccc(S(=O)(=O)N2CCOCC2)cc1NC(=O)c1ccc(Cl)cc1 | -2 | -10 | 0 | 12 | 29* | -20
Cc1ccc(S(=O)(=O)N2CCC(C(=O)OCC(=O)N(C)C3CCCCC3)CC2)cc1C | -4 | 2 | 1 | 8 | -7 | -19
COc1ccc(CCNC(=O)c2cc(=O)c3cc(C)ccc3o2)cc1OC | 0 | 4 | 17* | -7 | -7 | -6
COc1ccc(N2CCN(CCCNC(=O)C3CCC(CNc4nc(=S)[nH]c5ccccc45)CC3)CC2)cc1 (configuration not stated) | -7 | 4 | 5 | -13 | -3 | 2
CCc1nnc(NC(=O)CCC(=O)NC2CCCCCCC2)s1 | -2 | 11 | 1 | -7 | -16 | 1
CC(=O)Oc1c(/C=C(\C#N)C(N)=O)[nH]c2ccccc12 | 8 | -1 | 8 | 27* | 8 | 9
O=C(CN1CCN(C(c2ccccc2)c2ccccc2)CC1)N1N=CCC1c1ccccc1 (configuration not stated) | -6 | -25 | 5 | -9 | 48* | 18
